# Values without a mark were called inactive. No rule for the calls is given here.
# Target: Pantothenate synthetase (Mycobacterium tuberculosis (strain ATCC 25618 / H37Rv)) (UniProt P9WIL5)
# Experiment: Recombinant Mtb pantothenate synthetase (PanC) inhibitors, coupled enzyme, confirmatory (AID 375);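 also: 0% = full reaction with vehicle and 100% = no enzyme background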
# Settings: coupled enzyme assay; at 10 µM, active compounds read high
# Chain of Pantothenate synthetase (Mycobacterium tuberculosis (strain ATCC 25618 / H37Rv)) (P9WIL5 whole entry, looked up): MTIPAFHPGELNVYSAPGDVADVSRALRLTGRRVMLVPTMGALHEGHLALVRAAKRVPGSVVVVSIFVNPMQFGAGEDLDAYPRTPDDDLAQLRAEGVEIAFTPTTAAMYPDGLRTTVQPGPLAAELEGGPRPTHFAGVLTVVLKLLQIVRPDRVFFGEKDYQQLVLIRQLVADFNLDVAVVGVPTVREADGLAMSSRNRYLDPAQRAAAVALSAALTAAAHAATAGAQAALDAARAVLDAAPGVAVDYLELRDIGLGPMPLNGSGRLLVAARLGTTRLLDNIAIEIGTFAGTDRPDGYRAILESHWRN
row,Compound,inhibition
1,CC(=Nc1cccc(O)c1)c1sc2ccccc2c1O,0%
2,CCC(C)Nc1nc2c(c(=O)n(C)c(=O)n2C)n1Cc1ccc(F)cc1 (stereo not given),3%
3,CCOC(=O)C1CCCN(C(=O)c2cc3c(-c4cccc(OC)c4)nn(C)c3s2)C1 (stereo not given),0%
4,CCn1c2ccccc2c2cc(NC(=O)Cc3ccc(S(=O)(=O)N4CCOCC4)s3)ccc21,0%
5,CCOc1ccc(NC(=O)Cn2nnc(-c3ccccc3F)n2)cc1,2%
6,FC(F)(F)c1cc(-c2ccco2)nc(NCc2ccco2)n1,0%
7,COc1cc(C(Nc2ccc3c(c2)OCO3)C(=O)NC2CCCCC2)cc(OC)c1OC (stereo not given),2%
8,CCN(CC)S(=O)(=O)c1ccc(NC2c3ccccc3C(=O)N2CCN2CCOCC2)cc1 (stereo not given),0%
9,C=CCn1c(=O)n(CCOC)c(=O)c2sc3ccccc3c21,0%
10,COc1ccc(OC)c(NC(=O)C2CCN(c3cc(-c4ccccc4)nc4ncnn34)CC2)c1,2%
11,COc1cccc(NC(=O)N2CCCC2C(=O)NC(C)C)c1 (stereo not given),0%
12,Cc1cccn2c(=O)c3cc(C(=O)NC4CCCC4)c(=N)n(C4CCCC4)c3nc12,0%
13,CCOC(=O)Cn1nnnc1C(C(C)C)N(Cc1cc2c(C)cc(C)cc2[nH]c1=O)C1CCCC1 (stereo not given),0%
14,Cc1cc2oc(=O)cc(CN3CCCCC3)c2cc1C(C)C,0%
15,O=C1c2ccccc2C(=O)N1OCc1ccccc1,0%
16,COC(=O)c1cc(Br)ccc1-c1ccc(/C=N/n2nnnc2N)o1,7%
17,CCCC(O)(CCN(C)C)c1ccc(OC)cc1 (stereo not given),0%
18,COC(=O)C(F)(F)Sc1c(C)[nH]c2ccccc12,3%
19,CCCS(=O)(=O)N1CCN(C(=O)c2cccnc2)CC1,0%
20,COc1ccccc1N1CCN(C(=O)CSc2nc3ncnc(N)c3[nH]2)CC1,8%

row,Compound,inhibition
1,O=C(NC1CCCCC1)C(c1ccccc1)N(Cc1ccco1)C(=O)Cn1cnc2ccccc21 (stereo not given),0%
2,CC(C)=CC/C=C1\CCC(C(=O)O)C(C(=O)O)C1 (stereo not given),0%
3,O=C(Nc1nnc(CCN2CCCCC2)s1)C1CCCCC1,0%
4,CN(CCNS(=O)(=O)c1ccc2c(c1)oc(=O)n2C)Cc1ccccc1,0%
5,Cc1ccc(N(C)C(=O)N2CCN(c3ccccn3)CC2)cc1,0%
6,COc1ccccc1C(=O)Nc1nc2ccc(S(C)(=O)=O)cc2s1,0%
7,COc1cccc(NC(=O)NC2(C(F)(F)F)Oc3ccccc3O2)c1,0%
8,O=C(Cn1nnc(-c2cccc(C(F)(F)F)c2)n1)NC(=O)NCc1ccco1,0%
9,COCC(=O)Nc1cc(OC)ccc1OC,3%
10,Cc1cc(C(=O)CSc2nnc(-c3ccccc3)n2C)c(C)n1C,0%
11,CC(C)Sc1nc(N2CCCC2)c2c(c1C#N)CC(C)(C)OC2,0%
12,Cc1cc(NC(=O)c2cc3ccccc3o2)cc(C)c1OCC(=O)N1CCOCC1,0%
13,N#CCOc1nc(N2CCOCC2)nc(N2CCOCC2)n1,0%
14,COc1ccc(CCN(Cc2cc3cccc(C)c3[nH]c2=O)C(=O)N2CCCC2)cc1OC,0%
15,COc1ccc(-c2nnc(SCC(=O)Nc3sc4c(c3C#N)CCC4)n2CC2CCCO2)cc1 (stereo not given),0%
16,CC1CCCC(C(=O)OCc2ccccc2)N1 (stereo not given),0%
17,O=C(NCCC1=CCCCC1)C1CCN(S(=O)(=O)c2cnc[nH]2)CC1,2%
18,CN1CCc2c(sc3c2c(=O)n(-c2ccccc2)c2nnc(SCc4ccc(F)cc4)n32)C1,0%
19,CS(=O)(=O)N(CC(=O)N1CCCCCC1)c1ccc(Br)cc1,0%
20,Cn1c(-c2cc(Br)ccc2O)n[nH]c1=S,2%
